Results reported in PubChem BioAssay (NCATS).
Results filed as inconclusive are left out. Activity calls are given as the source filed them. Calls come from the whole dose curve; as a rule, active = well fitted curve in the direction sought with a large enough effect; inconclusive = small, poorly fitted or top-dose-only effect, or another doubt; inactive = no such curve, though single readings can be large; an effect the other way counts as inactive or inconclusive.

Tests used:
[1] = target: Protein phosphatase 1D (Homo sapiens) (UniProt O15297); test: RapidFire Mass Spectrometry qHTS Assay for Modulators of WT P53-Induced Phosphatase 1 (WIP1) (AID 1347424); conditions: WIP1 dephosphorylation of phosphopeptide, RapidFire MS; series mostly up to 63 µM;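 note: amount of dephosphorylated VEPPL-S-QETFS peptide product formed by WIP1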
Summary of the method: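 Mass-spectrometric measurement of dephosphorylated peptide after a 5 min room-temperature reaction of 10 nM WIP1 with 2 uM phosphopeptide, following 1 h compound preincubation in 30 mM MgCl2 buffer.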

[2] = target: Protein phosphatase 1D (Homo sapiens) (UniProt O15297); test: Rhodamine-PBP qHTS Assay for Modulators of WT P53-Induced Phosphatase 1 (WIP1) (AID 1347425); conditions: recombinant WIP1, Rhodamine-PBP phosphate fluorescence, real-time; series mostly up to 57.5 µM
Summary of the method: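 Read-out: Rhodamine-PBP fluorescence (ex 525/em 598 nm) for released Pi, read each minute for 11 min after adding 10 uM VEPPL-pS-QETFS; signal taken as f1 minus pre-substrate f0. Enzyme 5 nM WIP1 with 1 hr room-temperature compound preincubation.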

[3] = Validation qHTS assay for inhibitors of Activation Induced Cytidine Deaminase (AID): UDG Counterscreen signal (AID 1347427); conditions: biochemical UDG counterscreen, fluorescence signal; series mostly up to 115 µM
Summary of the method: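 Fluorescence at 560 nm excitation, 665 nm emission reports UDG signal after 250 mM NaOH (2x) addition and 30 min. Enzymes (AID 1 uM, UDG 2 U/mL, at 4/3x) preincubated 10 min with compound, then 4 h with 4x 250 nM DJC20/DJC23 substrate at room temperature.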

[4] = target: Single-stranded DNA cytosine deaminase (Homo sapiens) (UniProt Q9GZX7); test: Validation qHTS assay for inhibitors of Activation Induced Cytidine Deaminase (AID): AID signal (AID 1347429); conditions: Recombinant AID, FRET ssDNA deamination with UDG, fluorescence; series mostly up to 115 µM
Summary of the method: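 Compounds (up to 114 uM final) are tested against AID plus UDG using DJC20/DJC23 FRET substrate. Reactions incubate 4 hr at room temperature, receive NaOH for 30 min, and are read at Ex 540/Em 590 nm.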

[5] = Primary qHTS for inhibitors of La Crosse Virus (LACV) - induced cell death in SH-SY5Y cells (AID 1508616); conditions: SH-SY5Y LACV cytopathicity rescue, ATP luminescence, 6 d; series mostly up to 4.29 µM;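 note: top concentration of the series differs between compounds; higher means more rescue of cells from virus-induced death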
Summary of the method: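 Screening measures cell viability in LACV-infected SH-SY5Y cultures. Compound was added before virus (0.01 MOI), and ATP was detected by luminescence 6 days later.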

[6] = target: Calcium and integrin-binding protein 1 (Homo sapiens) (UniProt Q99828); test: Validation qHTS for Identification of Calcium Integrin Binding protein 1 (CIB1) Competitor (AID 1508618); conditions: CIB1-GST / FITC-alphaIIb peptide fluorescence polarization; series mostly up to 114 µM
Summary of the method: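 CIB1-GST (1 uM final) in 5 mM HEPES pH 7.4, 125 mM NaCl, 5 mM CaCl2, 0.01% Tween20 was preincubated 15 min at room temperature with compound (up to 114 uM), then FITC-alphaIIb peptide (100 nM) added for 15 min; fluorescence polarization read.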

[7] = target: Calcium and integrin-binding protein 1 (Homo sapiens) (UniProt Q99828); test: Primary qHTS for Identification of Calcium Integrin Binding Protein 1 (CIB1) Competitor (AID 1508620); conditions: CIB1-GST / FITC-alphaIIb peptide fluorescence polarization; series mostly up to 57.7 µM;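 note: GST tagged CIB1 binding a fluorescein labelled alphaIIb integrin peptide tracer; top concentration of the series differs between compounds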
Summary of the method: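 Fluorescence polarization competition: CIB1-GST (1 uM final) preincubated with compound 15 min at room temperature, then FITC-labeled alphaIIb peptide (100 nM final) added for another 15 min. Polarization read at Ex 480/Em 540.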

[8] = qHTS to identify inhibitors of the type 1 interferon - major histocompatibility complex class I in skeletal muscle: primary screen against the NCATS Mechanism Interrogation Plate v5.0 (MIPE) Libary (AID 1347411); conditions: iHSKM cells + IFN-b, HiBiT-tagged MHC-I luminescence, 24 h; series mostly up to 45.8 µM; note: nearly all actives have a fitted effect of over 65% in size; note: potency is the fitted concentration of half-maximal effect
Summary of the method: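 IFN-beta-driven (4 ng/ml) HLA-B-HiBit expression in CRISPR-tagged C25cl48 myoblasts; compounds 11-pt, 1:3, max 46 uM, 24 hr exposure; lytic NanoLuc complementation luminescence.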

[9] = target: Calcium and integrin-binding protein 1 (Homo sapiens) (UniProt Q99828); test: Confirmatory qHTS for Identification of Calcium Integrin Binding Protein 1 (CIB1) Competitor (AID 1508617); conditions: CIB1 binding competition assay, biochemical qHTS; series mostly up to 114 µM; note: potency is the fitted concentration of half-maximal effect; nearly all actives have a fitted effect of over 65% in size
Summary of the method: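 Fluorescence polarization competition: CIB1-GST (1 uM final) in 5 mM HEPES pH 7.4, 125 mM NaCl, 5 mM CaCl2, 0.01% Tween20 preincubated 15 min RT with compound (up to 114 uM), then FITC-alphaIIb peptide (100 nM) added, 15 min RT.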

Measured: Potency

Sequence of Calcium and integrin-binding protein 1 (Homo sapiens) (Q99828 whole entry, looked up): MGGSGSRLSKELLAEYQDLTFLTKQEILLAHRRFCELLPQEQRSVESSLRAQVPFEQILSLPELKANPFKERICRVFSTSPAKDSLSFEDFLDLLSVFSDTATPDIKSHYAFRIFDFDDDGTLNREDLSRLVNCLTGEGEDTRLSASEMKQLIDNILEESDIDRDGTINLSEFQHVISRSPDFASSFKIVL
Sequence of Protein phosphatase 1D (Homo sapiens) (O15297 whole entry, looked up): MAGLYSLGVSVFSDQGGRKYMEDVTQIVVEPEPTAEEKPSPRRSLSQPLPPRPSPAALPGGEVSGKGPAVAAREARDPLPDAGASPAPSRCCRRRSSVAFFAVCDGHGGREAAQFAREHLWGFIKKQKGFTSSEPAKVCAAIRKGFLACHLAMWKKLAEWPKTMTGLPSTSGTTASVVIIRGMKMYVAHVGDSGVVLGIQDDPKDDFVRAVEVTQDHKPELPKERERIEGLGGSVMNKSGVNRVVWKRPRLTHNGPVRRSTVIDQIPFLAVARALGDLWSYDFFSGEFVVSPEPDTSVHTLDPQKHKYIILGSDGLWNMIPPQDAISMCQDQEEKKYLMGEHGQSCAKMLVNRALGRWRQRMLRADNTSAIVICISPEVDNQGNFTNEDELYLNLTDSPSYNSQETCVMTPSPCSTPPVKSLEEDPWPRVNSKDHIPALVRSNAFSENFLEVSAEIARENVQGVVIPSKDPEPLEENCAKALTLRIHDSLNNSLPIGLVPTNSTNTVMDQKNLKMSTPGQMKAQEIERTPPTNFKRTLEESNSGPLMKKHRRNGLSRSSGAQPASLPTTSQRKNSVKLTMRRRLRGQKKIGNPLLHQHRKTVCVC
Sequence of Single-stranded DNA cytosine deaminase (Homo sapiens) (Q9GZX7 whole entry, looked up): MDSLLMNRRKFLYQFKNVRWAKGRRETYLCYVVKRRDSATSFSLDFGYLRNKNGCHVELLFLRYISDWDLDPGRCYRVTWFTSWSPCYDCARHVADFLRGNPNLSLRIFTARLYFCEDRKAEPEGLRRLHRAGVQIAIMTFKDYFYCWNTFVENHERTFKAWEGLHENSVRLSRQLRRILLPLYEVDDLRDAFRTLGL

CC(C)(C)c1ccc(C(O)CCCN2CCC(C(O)(c3ccccc3)c3ccccc3)CC2)cc1 (configuration not stated)
inactive: [1] | [2] | [3] | [4] | [5] | [6] | [7]

CC(C)NCC(O)COc1cccc2[nH]ccc12 (configuration not stated)
inactive: [1] | [2] | [3] | [4] | [5] | [6] | [7]

NC(=O)c1ccc2nc(-c3ccc(Oc4ccc(Cl)cc4)cc3)[nH]c2c1
inactive: [8] | [7]

COc1ccccc1N1CCN(CCCNc2cc(=O)n(C)c(=O)n2C)CC1
inactive: [1] | [2] | [3] | [4] | [5] | [6] | [7]

COc1cc2c(cc1OC)CN(CCc1ccc(NC(=O)c3cc(OC)c(OC)cc3NC(=O)c3cnc4ccccc4c3)cc1)CC2
inactive: [8] | [7]

CC(=O)CCCCn1c(=O)c2c(ncn2C)n(C)c1=O
inactive: [1] | [2] | [3] | [4] | [5]

COc1cc(N2CCC(N3CCN(C)CC3)CC2)ccc1Nc1ncc(Cl)c(Nc2ccccc2S(=O)(=O)C(C)C)n1
active: [8] 18.6 µM
inactive: [7]

Cc1c(NC(=O)c2ccc(C(C)(C)C)cc2)cccc1-c1cn(C)c(=O)c(Nc2ccc(C(=O)N3CCOCC3)cc2)n1
inactive: [8] | [7]

CCN1CCC[C@H]1CNC(=O)c1cc(S(N)(=O)=O)ccc1OC
inactive: [1] | [2] | [3] | [4] | [5] | [6] | [7]

CC(C)(C)OC(=O)N[C@H]1CCCCCC=C[C@@H]2C[C@@]2(C(=O)NS(=O)(=O)C2CC2)NC(=O)[C@@H]2C[C@@H](OC(=O)N3Cc4cccc(F)c4C3)CN2C1=O
inactive: [8] | [7]

C[C@]12CCC3c4ccc(O)cc4CCC3C1CCC2=O (some centres not stated)
inactive: [8] | [7]

CC#CCn1c(N2CCC[C@@H](N)C2)nc2c1c(=O)n(Cc1nc(C)c3ccccc3n1)c(=O)n2C
inactive: [8] | [7]

O=C(NCCN1CCOCC1)c1ccc(Cl)cc1
inactive: [1] | [2] | [3] | [4] | [5] | [6] | [7]

CCCCCNC(=O)N1CCC(CN(Cc2ccc(Cl)cc2)Cc2ccc([N+](=O)[O-])s2)C1 (configuration not stated)
inactive: [8] | [7]

CC(=O)N[C@@H](CS)C(=O)O
inactive: [1] | [2] | [3] | [4] | [5] | [6] | [7]

O=C(NCc1ccncc1)C12C[C@H]3C[C@@H](C1)CC(c1ccc(Cl)cc1)(C3)C2
inactive: [8] | [7]

O=C1NCC2(CCN(CCc3ccccc3)CC2)O1
inactive: [1] | [2] | [3] | [4] | [5] | [6] | [7]

CN1CCN(CCOc2cc(OC3CCOCC3)c3c(Nc4c(Cl)ccc5c4OCO5)ncnc3c2)CC1
active: [8] 29.4 µM
inactive: [7]

COc1ccc(-c2nc(N3CCOCC3)c3sc(CN(C)c4ncc(C(=O)NO)cn4)cc3n2)cn1
inactive: [7]
active: [8] 0.033 µM

C[N+](C)(C)CCCCCC[N+](C)(C)C
inactive: [1] | [2] | [3] | [4] | [5] | [6] | [7]

CN(C)Cc1ccc(-c2nc3cccc4c3n2CCNC4=O)cc1
inactive: [7]
active: [8] 14.7 µM

Cc1cccc(C)c1OCC(C)N (configuration not stated)
inactive: [1] | [2] | [3] | [4] | [5]

O=c1cc(-c2ccccc2)oc2cc(O)c(O)c(O)c12
active: [9] 39.8 µM

CCc1ccc(C=C2SC(=S)NC2=O)cc1
active: [9] 8.91 µM
